The source made the active and inactive calls. Rule for the calls: active = hit-call score of the fitted dose curve at least 0.9, where 1 is the maximum; inactive = score below 0.9.
Tests used:
Settings in all cases: mRNA level, 48 h; actives raise or lower the signal
[1] = read-out: Tumor necrosis factor receptor superfamily member 6 (Homo sapiens) (UniProt P25445); assay: LTEA_HepaRG_FAS: Life Technologies and Expression Analysis (LTEA) Assay for Fas cell surface death receptor (FAS) using HepaRG (AID 2283447)
Summary of the method: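 Differentiated HepaRG cells in serum-free induction medium were exposed 48 h to 8 half-log concentrations up to 100 uM in 0.5% DMSO, in duplicate. FAS mRNA was measured by qRT-PCR normalised to ACTB, GAPDH and POLR2A; bidirectional fit versus DMSO.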

[2] = read-out: Fatty acid synthase (Homo sapiens) (UniProt P49327); assay: LTEA_HepaRG_FASN: Life Technologies and Expression Analysis (LTEA) Assay for Fatty Acid Synthase (FASN) using HepaRG (AID 2283448)
Summary of the method: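 Differentiated HepaRG cells in serum-free induction medium exposed 48 h in duplicate to eight half-log concentrations, top 100 uM, 0.5% DMSO. FASN mRNA by qRT-PCR normalised to ACTB, GAPDH, POLR2A; bidirectional fit versus DMSO.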

[3] = read-out: Cyclin D2 (CCND2), CCND2 (gene 894); assay: LTEA_HepaRG_CCND2: Life Technologies and Expression Analysis (LTEA) Assay for Cyclin D2 (CCND2) using HepaRG (AID 2283449);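 note: CCND2 transcript measured by TaqMan qRT-PCR and normalised to three housekeeping genes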
Summary of the method: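 Chemicals in 0.5% DMSO, eight half-log concentrations from 100 uM top, were applied in duplicate for 48 h to human HepaRG cells in serum-free induction medium. CCND2 mRNA by TaqMan qRT-PCR, normalised to ACTB/GAPDH/POLR2A; bidirectional fit versus DMSO.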

[4] = read-out: Cyclin Dependent Kinase Inhibitor 1A (CDKN1A), CDKN1A (gene 1026); assay: LTEA_HepaRG_CDKN1A: Life Technologies and Expression Analysis (LTEA) Assay for Cyclin Dependent Kinase Inhibitor 1A (CDKN1A) using HepaRG (AID 2283450)
Summary of the method: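 Gain or loss of CDKN1A transcript is scored by bidirectional fitting against 0.5% DMSO vehicle. Human HepaRG cultures receive chemicals for 48 h across an 8-point series peaking at 100 uM; expression comes from qRT-PCR.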

[5] = read-out: catalase (CAT), CAT (gene 847); assay: LTEA_HepaRG_CAT: Life Technologies and Expression Analysis (LTEA) Assay for catalase (CAT) using HepaRG (AID 2283452)
Summary of the method: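 HepaRG cells in serum-free induction medium, 0.5% DMSO vehicle, exposed 48 h in duplicate over 8 half-log concentrations from 100 uM. CAT mRNA measured by qRT-PCR, normalized to ACTB, GAPDH, POLR2A; bidirectional fit versus DMSO.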

[6] = read-out: flavin-containing dimethylaniline monooxygenases 3 (FMO3), FMO3 (gene 2328); assay: LTEA_HepaRG_FMO3: Life Technologies and Expression Analysis (LTEA) Assay for flavin-containing dimethylaniline monooxygenases 3 (FMO3) using HepaRG (AID 2283453)
Summary of the method: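 Differentiated HepaRG cells in serum-free induction medium, exposed 48 h in duplicate to 8 half-log concentrations up to 100 uM in 0.5% DMSO. FMO3 mRNA by qRT-PCR, normalized to ACTB, GAPDH, POLR2A; bidirectional fit vs DMSO.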

[7] = read-out: Cytochrome P450 (CYP1A1), CYP1A1 (gene 1543); assay: LTEA_HepaRG_CYP1A1: Life Technologies and Expression Analysis (LTEA) Assay for Cytochrome P450 (CYP1A1) using HepaRG (AID 2283454)
Summary of the method: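 Using HepaRG cultures with 0.5% DMSO as vehicle, eight-concentration exposures (max 100 uM) lasted 48 h. Transcript levels were measured by TaqMan qRT-PCR and normalized to ACTB, GAPDH and POLR2A.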

[8] = read-out: CFLAR gene, CFLAR (gene 8837); assay: LTEA_HepaRG_CFLAR: Life Technologies and Expression Analysis (LTEA) Assay for CFLAR gene using HepaRG (AID 2283455)
Summary of the method: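 Differentiated HepaRG cells in serum-free induction medium were exposed 48 h in duplicate to eight half-log concentrations up to 100 uM in 0.5% DMSO; mRNA measured by TaqMan qRT-PCR, normalized to ACTB, GAPDH, POLR2A; bidirectional fitting versus DMSO.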

[9] = read-out: Forkhead box O1 (FOXO1), FOXO1 (gene 2308); assay: LTEA_HepaRG_FOXO1: Life Technologies and Expression Analysis (LTEA) Assay for Forkhead box O1 (FOXO1) using HepaRG (AID 2283456)
Summary of the method: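 Differentiated HepaRG cells, in serum-free induction medium with 0.5% DMSO, exposed 48 h in duplicate to 8-point half-log series from 100 uM. FOXO1 mRNA measured by TaqMan qRT-PCR, normalized to ACTB, GAPDH, POLR2A; bidirectional fit versus DMSO.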

[10] = read-out: growth arrest and DNA damage 45 (GADD45A), GADD45A (gene 1647); assay: LTEA_HepaRG_GADD45A: Life Technologies and Expression Analysis (LTEA) Assay for growth arrest and DNA damage 45 (GADD45A) using HepaRG (AID 2283458)
Summary of the method: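 Differentiated HepaRG cells exposed 48 h in serum-free induction medium to 8 concentrations, top 100 uM in half-log steps, 0.5% DMSO. GADD45A mRNA quantified by qRT-PCR, normalized to ACTB, GAPDH and POLR2A; bidirectional fit versus DMSO.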

[11] = read-out: Cyclin D1 (CCND1), CCND1 (gene 595); assay: LTEA_HepaRG_CCND1: Life Technologies and Expression Analysis (LTEA) Assay for Cyclin D1 (CCND1) using HepaRG (AID 2283451)
Summary of the method: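 Expression change is measured by qRT-PCR in HepaRG cells after 48 h treatment across eight concentrations topping at 100 uM, with duplicate wells and DMSO (0.5%) serving as baseline for bidirectional fitting.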

Measured: AC50

Sequence of Fatty acid synthase (Homo sapiens) (P49327 whole entry, looked up): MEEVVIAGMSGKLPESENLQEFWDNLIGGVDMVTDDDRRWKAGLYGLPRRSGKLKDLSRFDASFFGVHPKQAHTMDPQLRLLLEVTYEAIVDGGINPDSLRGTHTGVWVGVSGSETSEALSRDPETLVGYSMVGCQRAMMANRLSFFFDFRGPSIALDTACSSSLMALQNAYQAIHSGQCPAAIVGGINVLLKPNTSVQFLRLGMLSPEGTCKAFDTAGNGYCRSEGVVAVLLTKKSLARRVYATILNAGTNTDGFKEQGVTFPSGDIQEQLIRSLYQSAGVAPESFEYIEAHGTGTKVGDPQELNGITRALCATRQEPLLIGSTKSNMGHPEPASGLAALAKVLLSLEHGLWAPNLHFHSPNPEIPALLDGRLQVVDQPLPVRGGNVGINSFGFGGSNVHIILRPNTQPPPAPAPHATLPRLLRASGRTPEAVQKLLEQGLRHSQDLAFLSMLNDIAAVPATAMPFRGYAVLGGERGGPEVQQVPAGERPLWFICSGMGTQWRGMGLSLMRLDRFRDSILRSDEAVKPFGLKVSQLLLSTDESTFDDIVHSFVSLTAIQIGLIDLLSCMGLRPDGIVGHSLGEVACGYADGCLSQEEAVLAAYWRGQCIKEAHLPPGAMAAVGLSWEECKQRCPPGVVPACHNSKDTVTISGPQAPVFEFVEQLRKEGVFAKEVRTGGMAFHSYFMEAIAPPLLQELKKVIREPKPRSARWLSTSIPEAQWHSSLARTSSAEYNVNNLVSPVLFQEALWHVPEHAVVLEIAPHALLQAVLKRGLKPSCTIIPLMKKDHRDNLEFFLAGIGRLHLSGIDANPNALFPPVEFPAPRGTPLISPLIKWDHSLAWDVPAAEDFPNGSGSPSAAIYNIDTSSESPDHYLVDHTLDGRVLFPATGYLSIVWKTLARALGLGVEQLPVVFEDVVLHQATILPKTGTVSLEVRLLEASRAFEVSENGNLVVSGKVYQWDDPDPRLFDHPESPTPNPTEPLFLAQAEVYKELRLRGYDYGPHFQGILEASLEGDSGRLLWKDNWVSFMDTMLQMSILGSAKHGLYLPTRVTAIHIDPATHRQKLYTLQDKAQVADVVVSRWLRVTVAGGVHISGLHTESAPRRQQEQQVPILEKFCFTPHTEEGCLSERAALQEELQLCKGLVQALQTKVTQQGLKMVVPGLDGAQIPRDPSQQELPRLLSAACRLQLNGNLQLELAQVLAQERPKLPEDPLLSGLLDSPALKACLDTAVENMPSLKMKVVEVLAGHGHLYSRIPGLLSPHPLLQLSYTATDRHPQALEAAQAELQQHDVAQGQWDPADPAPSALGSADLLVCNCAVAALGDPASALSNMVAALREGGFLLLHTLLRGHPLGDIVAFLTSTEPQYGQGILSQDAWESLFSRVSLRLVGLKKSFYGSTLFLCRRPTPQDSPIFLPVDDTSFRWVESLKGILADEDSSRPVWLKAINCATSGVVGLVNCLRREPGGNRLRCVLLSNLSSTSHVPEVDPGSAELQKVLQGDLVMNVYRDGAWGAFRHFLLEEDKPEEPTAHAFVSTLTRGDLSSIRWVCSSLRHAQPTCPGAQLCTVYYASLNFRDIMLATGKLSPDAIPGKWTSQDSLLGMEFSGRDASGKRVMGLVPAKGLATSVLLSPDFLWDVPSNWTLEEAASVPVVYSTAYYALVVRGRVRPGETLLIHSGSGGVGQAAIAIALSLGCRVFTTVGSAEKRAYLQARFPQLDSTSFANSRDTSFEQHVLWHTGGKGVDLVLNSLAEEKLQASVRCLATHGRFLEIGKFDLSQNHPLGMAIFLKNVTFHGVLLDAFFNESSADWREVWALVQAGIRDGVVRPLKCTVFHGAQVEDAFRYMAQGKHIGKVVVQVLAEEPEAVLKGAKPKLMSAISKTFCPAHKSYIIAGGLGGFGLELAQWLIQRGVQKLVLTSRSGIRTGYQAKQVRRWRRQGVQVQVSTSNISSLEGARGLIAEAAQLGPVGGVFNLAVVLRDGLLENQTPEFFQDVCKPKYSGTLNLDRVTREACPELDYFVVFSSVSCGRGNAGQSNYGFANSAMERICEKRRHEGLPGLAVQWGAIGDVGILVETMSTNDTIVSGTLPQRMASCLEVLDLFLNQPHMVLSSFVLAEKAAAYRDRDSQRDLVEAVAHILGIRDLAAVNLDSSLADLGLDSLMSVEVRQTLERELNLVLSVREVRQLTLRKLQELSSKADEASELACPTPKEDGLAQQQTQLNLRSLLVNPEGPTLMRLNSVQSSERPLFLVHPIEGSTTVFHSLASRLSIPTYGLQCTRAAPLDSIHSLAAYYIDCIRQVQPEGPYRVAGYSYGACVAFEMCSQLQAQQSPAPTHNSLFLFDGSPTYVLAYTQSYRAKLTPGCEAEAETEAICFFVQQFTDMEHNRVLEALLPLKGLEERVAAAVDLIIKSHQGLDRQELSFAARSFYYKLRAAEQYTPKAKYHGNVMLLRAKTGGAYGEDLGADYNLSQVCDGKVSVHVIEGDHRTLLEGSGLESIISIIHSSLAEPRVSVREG

CN(C)C(=O)Cl
inactive: [1] | [2] | [3] | [4] | [5] | [6] | [8]
active: [7] 50 µM

COCCOCCO
inactive: [1] | [2] | [4] | [5] | [6] | [7] | [8] | [9]

CCCN(CCC)c1c([N+](=O)[O-])cc(C(C)C)cc1[N+](=O)[O-]
inactive: [2] | [3] | [4] | [5] | [6] | [8] | [9]
active: [1] 12.7 µM | [7] 24.5 µM | [10] 0.234 µM

CCN(CC)c1ccccc1
active: [7] 50 µM
inactive: [1] | [2] | [3] | [4] | [5] | [6] | [8] | [9]

CCC1(c2ccccc2)C(=O)N=C(O)NC1=O (stereo not given)
active: [7] 64.3 µM
inactive: [1] | [2] | [3] | [4] | [5] | [6] | [8] | [9]

CCOC(=O)c1ccccc1C(=O)OCC
active: [7] 74 µM
inactive: [1] | [2] | [3] | [4] | [5] | [6] | [8] | [9]

CC(C)(C)OOC(C)(C)C
inactive: [1] | [2] | [3] | [4] | [5] | [6] | [7] | [8] | [9]

c1cc2c3c(cccc3c1)CC2
active: [4] 0.387 µM | [7] 72.4 µM
inactive: [1] | [2] | [3] | [11] | [5] | [6] | [8] | [9]

CC(Cc1ccc(OCC(=O)O)cc1)NCC(O)c1csc(C(F)(F)F)n1 (stereo not given)
inactive: [1] | [2] | [3] | [4] | [5] | [6] | [8] | [9]
active: [7] 0.0496 µM

CCOP(=S)(OCC)SCSCC
inactive: [1] | [2] | [4] | [5] | [6] | [8] | [9]
active: [7] 66.7 µM

O=P1(N(CCCl)CCCl)NCCCO1 (stereo not given)
active: [7] 50 µM
inactive: [1] | [2] | [3] | [4] | [5] | [6] | [8] | [9]

O=[N+]([O-])c1ccc(Cl)c(Cl)c1
active: [7] 5.16 µM
inactive: [1] | [2] | [3] | [4] | [5] | [6] | [8] | [9]

CCCCN(CCCC)SN(C)C(=O)Oc1cccc2c1OC(C)(C)C2
inactive: [1] | [2] | [3] | [4] | [5] | [6] | [8] | [9]
active: [7] 50 µM

O=C(O)C1C(C(=O)O)C2(Cl)C(Cl)=C(Cl)C1(Cl)C2(Cl)Cl (stereo not given)
inactive: [1] | [2] | [3] | [4] | [5] | [6] | [7] | [8] | [9]

CCOS(=O)(=O)OCC
inactive: [1] | [2] | [3] | [4] | [5] | [6] | [7] | [8] | [9] | [10]

— PubChem BioAssay (EPA / NIEHS)
